Screen size: about 1,200 compounds; about 400 (33%) were called active. How the calls were made is not given here. Only a sample is shown. Entries with a potency or affinity are not part of this list.
Assay: mammalian cell cytotoxicity, dose response, cytotoxicity control (AID 434958);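 further: cells exposed to compound for 72 hours before readout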
Conditions: cytotoxicity counter-screen; series mostly up to 40 µM; viability: at the top concentration

Structure (SMILES) | viability
Cc1ccc(C(=O)OCCN2CCN(c3ncc(C(F)(F)F)cc3Cl)CC2)cc1 | 89.8% (inactive)
N#Cc1c(-c2cccs2)cc(-c2ccccn2)nc1N | 87.3% (inactive)
Cc1cc(C)c2c(N)c(S(=O)c3ccc(C(C)(C)C)cc3)sc2n1 (stereo not given) | 102% (inactive)
CC(=O)c1ccc(OCCCC(=O)OCC(=O)N2CCN(c3ccccc3)CC2)cc1 | 100% (inactive)
Cc1nnc(SCc2cccc(Cl)c2)n(N)c1=O | 95.2% (inactive)
Cc1cccc(/C=N\NC(=O)c2csnn2)c1 | 99.9% (inactive)
O=C(Cc1ccc(Cl)cc1Cl)Nc1ccc(OC(F)F)c(Cl)c1 | 104% (inactive)
CCOC(=O)Cn1c(C)cc(=O)c2cccc(C)c21 | 105% (inactive)
O=C(Nc1ccccc1Br)c1cccc2ccccc12 | 91.8% (inactive)
Cc1ccn2c(CNCCn3nc(C)cc3C)c(C(=O)N3CCCCCC3)nc2c1 | 98.5% (inactive)
COc1ccc(C(=O)NC(=S)NC(C)(C)C)cc1Br | 82.4% (inactive)
COc1ccc(C2(CNC(=O)c3cc([N+](=O)[O-])cc([N+](=O)[O-])c3)CCCC2)cc1OC | 95.8% (inactive)
CN1C2CCC1CC(OC(=O)c1ccc([N+](=O)[O-])cc1)C2 (stereo not given) | 104% (inactive)
CCC(=O)c1ccc(OCc2ccc(C(=O)OC)cc2)c(OC)c1 | 106% (inactive)
O=C(COC(=O)Cc1ccc(S(=O)(=O)N2CCCCC2)s1)Nc1ccc2c(c1)OCO2 | 97% (inactive)
CC(=O)Nc1ccc(SCC(=O)c2cc(C)n(CC(F)(F)F)c2C)cc1 | 95.3% (inactive)
CCOC(=O)Cn1c(=NC(=O)C2CC2)sc2c(C)cc(C)cc21 | 97.5% (inactive)
O=C(OCC(=O)N(Cc1ccccc1)C1CCS(=O)(=O)C1)c1cc2c(s1)CCCC2 (stereo not given) | 87.1% (inactive)
O=C(COc1ccccc1[N+](=O)[O-])N(Cc1cccc(Br)c1)C1CCS(=O)(=O)C1 (stereo not given) | 95% (inactive)
Cc1ccc(C(=O)NCC2(c3ccccc3)CCCC2)cc1 | 81% (inactive)
COCCNC(C(=O)Nc1ccc(C)cc1[N+](=O)[O-])c1ccccc1 (stereo not given) | 96.9% (inactive)
CC(NC(=O)CSc1nc2ccccc2c(=O)[nH]1)c1ccccc1 (stereo not given) | 91.8% (inactive)
CCOC(=O)COc1nc(-c2ccc(Cl)cc2)cc(-c2ccco2)c1C#N | 98.2% (inactive)
CN(c1ccc(OCC(=O)OCC(=O)c2c(N)n(C)c(=O)n(C)c2=O)cc1)S(=O)(=O)c1ccc2ccccc2c1 | 99.8% (inactive)
CC1(C)CC(CCNC(=O)CCl)(c2ccccc2)CCO1 (stereo not given) | 81.7% (inactive)
Cn1ccnc1C(=O)Cc1ccc([N+](=O)[O-])cc1 | 94.1% (inactive)
CCOC(=O)c1sc(NC(=O)CSc2n[nH]c(CC(C)C)n2)nc1C | 86.7% (inactive)
Cc1ccccc1C(=O)NC(=S)Nc1sc2c(c1C#N)CCC(C)C2 (stereo not given) | 90.5% (inactive)

Structure (SMILES) | viability
CCOC(=O)c1c(NC(=O)C(=O)N/N=C/c2ccccc2OC)sc2c1CCCCC2 | 96.4% (inactive)
Cc1cc(C(=O)CSc2nnnn2-c2ccccc2)c(C)n1-c1ccc2c(c1)OCO2 | 81.2% (inactive)
O=C(Nc1nc(-c2ccc(F)c(F)c2)cs1)c1cnccn1 | 82.3% (inactive)
COc1c(NC(C)=O)c2ccccc2c2ccccc12 | 106% (inactive)
COc1ccc2nc(SCc3cccc(C)c3)nc(C)c2c1 | 85.5% (inactive)
NC(=S)N/N=C/c1cccc(/C=N/NC(N)=S)c1 | 93.9% (inactive)
O=C(Cn1c(=O)c2cccn2c2ccccc21)NCCc1ccc(Cl)cc1 | 104% (inactive)
Cc1ccc(-n2ncc3c(=O)n(CC#N)cnc32)cc1C | 89% (inactive)
COc1ccc(C2CC(c3c(-c4ccccc4)c4cc(Cl)ccc4[nH]c3=O)=NN2S(C)(=O)=O)cc1 (stereo not given) | 85.1% (inactive)
CC(=O)c1sc(N/N=C\c2ccc(N(C)C)cc2)nc1C | 96.8% (inactive)
CC(C)c1ccc(/C=C/C(=O)NC2CCCCC2)cc1 | 101% (inactive)
CN(C)/N=C/c1ccc(/C=N/NC(N)=S)o1 | 95.5% (inactive)
O=C(N/N=C/c1cccc(Br)c1)c1ccc(Cn2cc(Br)cn2)o1 | 100% (inactive)
O=C1OC(c2ccco2)=N/C1=C\c1ccc(-c2cccc(C(F)(F)F)c2)o1 | 90.5% (inactive)
CC1(C)C2CC=C(/C=N/NC(=O)c3ccccc3O)C1C2 (stereo not given) | 88.5% (inactive)
CC1=NN(c2ccccc2)C(=O)/C1=C/c1c(O)[nH]c(=S)[nH]c1=O | 96.3% (inactive)
Cc1cc(N2CCN(c3ccccc3)CC2)nc2ccccc12 | 85.2% (inactive)
COc1ccc(NC(=O)C(Cc2ccccc2)n2cccc2)c(OC)c1 (stereo not given) | 97.5% (inactive)
CCCN1C(=O)c2ccc(C(=O)Nc3cc(C)on3)cc2C1=O | 99.8% (inactive)
COc1ccc(OC)c(NC(=O)CSC2=C(C#N)C(c3ccco3)C3=C(CCCC3=O)N2)c1 (stereo not given) | 89.4% (inactive)
CC(=O)c1ccc(-n2c(C)ccc2-c2ccccc2)cc1 | 91.2% (inactive)
COc1cc(NC(=S)NC(=O)c2cccs2)ccc1NC(=O)C(C)C | 86.8% (inactive)
Cc1ccc(/C=C/C(=O)OCC(=O)NC(C)c2ccccc2)o1 (stereo not given) | 95.2% (inactive)
CCOC(=O)N1CCC(N2CCN(S(=O)(=O)c3ccc(Cl)cc3)CC2)CC1 | 98.2% (inactive)
COc1ccc(-c2csc(Nc3ccc(C)cn3)n2)cc1OC | 89.5% (inactive)
Cc1nnnn1/C(=C\c1ccccc1)C(=O)OCC(=O)Nc1ccc(Cl)cc1F | 101% (inactive)
Cc1ccccc1OCC(=O)Nc1ccccc1-c1ccccc1 | 86.1% (inactive)
